This is part of a sample that, as a whole, favours compounds with a hit. Of some 83,000 tested, about 20% had one in any assay.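 Method: cells in 96-well plates; compound added at one concentration; 48 h incubation; percent growth measured; values under 10 scored active.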 Activity calls are given as the source filed them.
The compounds below were run on HL-60(TB) leukemia (assay: NCI-60 one-dose screen, 48 h (100 = growth as untreated, 0 = no growth, -100 = all killed)). Details: 10 µM unless noted.
O=C1c2cc(Cl)ccc2Oc2cc([N+](=O)[O-])ccc2N1c1ccc(F)cc1F was tested, and the growth was 76% (inactive). In the case of CC1(C)C(O)NC(Cl)=C(C#N)C1(C#N)C#N (stereo not drawn), the growth is reported as 114% (inactive). In the case of CCOC(=O)c1cc(C#N)n2ccc3ccccc3c12, the growth is reported as 92.1% (inactive). With CCC1NC(=O)c2cc(S(N)(=O)=O)c(Cl)cc2N1 (stereo not drawn) the growth was 120% (inactive). In the case of CN1CCN(Cc2ccc(NC(=O)c3cncc(C#Cc4c(N)ncc5cc(F)ccc45)c3)cc2C(F)(F)F)CC1, the growth is reported as -46.2% (active). With C[C@@H]1CC[C@@]2(OC1)O[C@H]1C[C@H]3[C@@H]4CC=C5C[C@@H](O[C@@H]6O[C@H](CO)[C@@H](O[C@@H]7O[C@@H](CO)[C@H](O)[C@H]7O)[C@H](O)[C@H]6O[C@@H]6O[C@@H](C)[C@H](O)[C@@H](O)[C@H]6O)CC[C@]5(C)[C@H]4CC[C@]3(C)[C@H]1[C@@H]2C the growth was -84.1% (active). In the case of O=c1[nH]c(=O)n(C2CC(O)C(CO)O2)cc1C(F)(F)F (stereo not drawn), the growth is reported as -22.2% (active). In the case of O=[N+]([O-])c1ccc(-c2cc3c(Nc4ccc(Sc5nc6ccccc6s5)c(Cl)c4)ncnc3s2)cc1, the growth is reported as 21.6% (inactive). In the case of O=c1[nH]c(CN2CCN(c3ccccc3F)CC2)nc2sc3c(c12)CCC3, the growth is reported as 116% (inactive). CCOC(=O)C1=C(C)C(Cl)=N/C1=C\c1[nH]c(Cl)c(C)c1C(=O)OCC was tested, and the growth was 95% (inactive). For Brc1ccc(Br)nn1, the growth was -32.7% (active). CCCCCCCCCCNC(=O)CI was tested, and the growth was 19.3% (inactive). With COc1cc(-c2nn(-c3ccc(Br)cc3)cc2CO)ccc1O the growth was 74.8% (inactive).

Reference: PubChem BioAssay (NCI)
